# Assay results from PubChem BioAssay (NCI).
# Compounds without any hit were thinned out: in the full panel of roughly 83,000, 20% have a hit.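 Cell lines were cultured in 96-well plates, exposed to a single compound concentration, and assessed for percent growth 48 hours later.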 A number with no mark means an inactive call. Calls of active or inactive are those of the source. How the source made its calls: active means growth percent below 10; inactive means the rest.
# Tests used:
# Test in all cases: NCI-60 one-dose screen, 48 h (100 = growth as untreated, 0 = no growth, -100 = all killed)
# Conditions in all cases: 10 µM unless noted
# NCI-H23 lung = test system: NCI-H23 lung
# NCI-H226 lung = test system: NCI-H226 lung
# NCI-H322M lung = test system: NCI-H322M lung
# HOP-62 NSCLC = test system: HOP-62 NSCLC
# NCI-H460 lung = test system: NCI-H460 lung
# HOP-92 NSCLC = test system: HOP-92 NSCLC
# A549/ATCC NSCLC = test system: A549/ATCC NSCLC
# COLO 205 colon = test system: COLO 205 colon
# 786-0 renal = test system: 786-0 renal
Compound,growth (NCI-H23 lung),growth (NCI-H226 lung),growth (NCI-H322M lung),growth (HOP-62 NSCLC),growth (NCI-H460 lung),growth (HOP-92 NSCLC),growth (A549/ATCC NSCLC),growth (COLO 205 colon),growth (786-0 renal)
FC(F)(F)c1cc(-c2nnc3n2N=C(N2CCCC2)CS3)cc(C(F)(F)F)c1,62.7%,58.4%,99%,37.7%,58.1%,37.4%,60.4%,98.1%,–
COc1ccc(CC(=O)Nc2nn3c(-c4cc(C(F)(F)F)cc(C(F)(F)F)c4)nnc3s2)cc1,35.2%,62.8%,90.6%,98.9%,56.6%,15.4%,78.1%,104%,–
CC12CCC3C(=CCc4cc(O)ccc43)C1CCC2=O (configuration not stated),103%,102%,94.9%,99.2%,108%,99.4%,–,–,105%
O=CN1N=C(c2ccc(Nc3ccnc4cc(Cl)ccc34)cc2)CC1c1ccc(Cl)cc1 (configuration not stated),39.2%,52.6%,44.1%,33.8%,6.99% (active),49.5%,–,–,27.9%
Fc1ccc(-c2nn3c(-c4cc(C(F)(F)F)cc(C(F)(F)F)c4)nnc3s2)cc1,45.5%,6.11% (active),56.3%,-11.5% (active),4.16% (active),-20.5% (active),33.3%,73.1%,–
CC(C)Cn1cnc2c(NCn3nc(-c4cc(Cl)cc(Cl)c4Cl)n(/N=C/c4ccc(Cl)cc4)c3=S)nc3ccccc3c21,80.9%,73.4%,81.6%,79.4%,99.1%,45%,77.9%,94.6%,90.7%
CN1C(=O)C(C2=NN(C=O)C(c3ccc(F)cc3)C2)C(=O)N(C)C1=O (configuration not stated),99%,85.2%,106%,84.4%,102%,91.7%,74.7%,104%,100%
O=C(CSc1ncc(-c2ccccc2)n1-c1ccccc1)Nc1ccc(-c2nc3ccccc3s2)cc1,62.6%,103%,90.1%,73.1%,36.3%,95.6%,–,103%,69.8%
Cc1[nH]c(=O)[nH]c(=O)c1CCSSCCc1c(C)[nH]c(=O)[nH]c1=O,107%,102%,89.9%,97.2%,108%,116%,103%,107%,103%
FCc1ncc(-c2ccc(C(F)(F)F)cc2)c(NC2CCCCCC2)n1,10.9% [100 µM],34.4% [100 µM],36.3% [100 µM],31.2% [100 µM],-28.9% [100 µM] (active),-31.7% [100 µM] (active),7.62% [100 µM] (active),-21% [100 µM] (active),-13.7% [100 µM] (active)
CC[N+](CCCCCCCCCC[N+](CC)(c1ccccn1)c1ccccn1)(c1ccccn1)c1ccccn1,1.17% (active),33.2%,-15.8% (active),10.7%,0.887% (active),-22.5% (active),1.29% (active),-80% (active),34.5%
CC(=O)/C(=C/c1ccc(Cl)cc1)C(=O)c1ccccc1,88.6%,107%,101%,95.5%,99.7%,62.5%,94.8%,111%,93.9%
O=C1Nc2ccc(C(=O)O)c(O)c2C1=O,107%,104%,105%,97.4%,105%,97.3%,96.9%,104%,109%
C[C@H](C(=O)N[C@@H](Cc1ccc(-c2ccccc2)cc1)C(=O)NC1CC(C)(C)NC(C)(C)C1)c1ccc(-c2ccccc2)c(F)c1,-42% (active),-26.7% (active),-34% (active),-67.4% (active),-76.4% (active),-69.7% (active),-76.9% (active),-81.8% (active),-88.6% (active)
COC(=O)c1cc2oc(/C=N\NC(=O)c3cc4oc(C)c(C)c4[nH]3)cc2[nH]1,104%,117%,106%,110%,111%,-34.1% (active),112%,94%,107%
